# According to PubChem BioAssay AID778 (Sanford-Burnham Center for Chemical Genomics, 2007):
# Screen size: about 96,000 compounds; about 20,000 (21%) were called active.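 How the source made its calls: active means CYP2C19 inhibition above a set limit at 5 µM in the primary screen (cut at about 50% in these data); inactive means the rest.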 Not all results are given here.
# Biological target: Cytochrome P450 2C19 (Homo sapiens) (UniProt P33261)
# Assay: blockers of cytochrome P450 2C19 activity – biochemical, luminescence, ADME assay, primary screen (AID 778);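 further: plate controls were negative control wells for no effect and 2.5 mM tranylcypromine positive control for full effect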
# Details: CYP2C19 Supersomes, luciferin-H EGE luminescence, 30 min; at 5 µM; active compounds read high
# Chain of Cytochrome P450 2C19 (Homo sapiens) (P33261 whole entry, looked up): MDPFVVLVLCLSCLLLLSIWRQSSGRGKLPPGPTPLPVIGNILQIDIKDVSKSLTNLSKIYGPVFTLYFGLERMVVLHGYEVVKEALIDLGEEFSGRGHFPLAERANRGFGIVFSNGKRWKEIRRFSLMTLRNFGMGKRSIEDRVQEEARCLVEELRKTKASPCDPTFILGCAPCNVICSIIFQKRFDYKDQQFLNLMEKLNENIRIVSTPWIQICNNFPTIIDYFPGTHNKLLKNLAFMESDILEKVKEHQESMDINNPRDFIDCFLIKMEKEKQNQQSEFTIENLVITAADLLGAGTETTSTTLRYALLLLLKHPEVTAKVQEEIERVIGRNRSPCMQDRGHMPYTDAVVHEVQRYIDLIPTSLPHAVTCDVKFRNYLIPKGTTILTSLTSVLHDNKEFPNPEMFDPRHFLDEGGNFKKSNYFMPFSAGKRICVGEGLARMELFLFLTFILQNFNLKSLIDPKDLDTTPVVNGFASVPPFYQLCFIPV
row,Compound,inhibition
1,Cc1ccc(-n2nc3ccc(NC(=O)/C=C/c4ccco4)cc3n2)cc1C,-6.9% (inactive)
2,O=C(Nc1cccnc1)c1ccc2c(c1)OCO2,35.6% (inactive)
3,CCC(=O)Nc1ccccc1C(=O)N1CCN(Cc2ccccc2)CC1,65% (active)
4,CCOC(=O)CSc1nnc(CNC(=O)c2cccs2)n1-c1cc(OC)ccc1OC,58.2% (active)
5,CC1(C)NC(=O)N(CCOc2cccc(Oc3ccccc3)c2)C1=O,42.5% (inactive)
6,CCCn1c(=O)c2ccccc2n2c(SCC(=O)/C(C#N)=C(\C)N)nnc12,4.2% (inactive)
7,O=C1C2(c3ccccc3)CN(CCCO)CC1(c1ccccc1)CN(CCCO)C2,6.9% (inactive)
8,CCCCCCC(=O)Nc1nc(C)c(-c2csc(Nc3cccc(OC)c3)n2)s1,-4.8% (inactive)
9,COc1ccccc1-c1nc(C#N)c(N2CCC(C(N)=O)CC2)o1,-9.9% (inactive)
10,COc1ccc(-c2cc3nc(C)c(CCC(=O)NC(C)CCc4ccco4)c(C)n3n2)c(OC)c1 (centres undefined),30.5% (inactive)
11,C=CCNc1nnc(C)c2ccccc12,-10.2% (inactive)
12,c1ccc(-c2nnc(SCc3nc4ccccc4[nH]3)o2)cc1,95.2% (active)
13,CC(Oc1ccc2ccccc2c1)C(=O)NNC(=S)NC(=O)c1ccco1 (centres undefined),56.8% (active)
14,COC(=O)CNS(=O)(=O)c1ccc(OC)cc1,10.3% (inactive)
15,CCOC(=O)N1CCC(NC(=O)C(C)n2c3ccccc3c3cnn(C)c(=O)c32)CC1 (centres undefined),5.1% (inactive)
16,CCC(Sc1nncn1C)C(=O)Nc1nnc(-c2ccc(Cl)cc2)s1 (centres undefined),17.4% (inactive)
17,CC(C)N(C(=O)Cn1c(SCC(=O)N2CCN(c3ccccc3)CC2)nc2ccccc21)C(C)C,6.9% (inactive)
18,COCC(C)n1c(SCc2ccc(C(=O)OC)o2)nc2ccccc2c1=O (centres undefined),96.7% (active)
19,Cc1ccc(SCC(=O)c2cc(C)c(OC(=S)N(C)C)c(C)c2)cc1,66.7% (active)
20,CCC(=O)NC(NCC1CCCO1)C(Cl)(Cl)Cl (centres undefined),8.6% (inactive)
21,O=C(NCCc1ccccc1)c1ccc(NC2=NC3CS(=O)(=O)CC3S2)cc1 (centres undefined),5% (inactive)
22,CCOC(=O)c1cn(CC(=O)Nc2ccc(C(C)C)cc2)nn1,62% (active)
23,COc1ccc2c(c1OC)C(=O)OC2c1c(O)nc(SC)n(-c2ccccc2)c1=O (centres undefined),-15.5% (inactive)
24,COc1cccc(NC(=O)c2nn(C34CC5CC(CC(C5)C3)C4)cc2[N+](=O)[O-])c1,9.7% (inactive)
25,CCNC(=S)NNC(=O)Cc1ccccc1,18.2% (inactive)
26,O=C(CN1C(=O)C2C3C=CC(C3)C2C1=O)NCC1COc2ccccc2O1 (centres undefined),0.4% (inactive)

row,Compound,inhibition
1,COC(=O)c1ccc(COC(=O)c2c(C)nn(Cc3ccccc3Cl)c2Cl)o1,90.5% (active)
2,O=C(NCCCCCCNC(=O)NCc1ccco1)NCc1ccco1,-12.7% (inactive)
3,COc1ccc(OCCCON2C(=O)c3ccccc3C2=O)cc1,26.4% (inactive)
4,O=C(CN1CCCCCC1)Nc1ccc(Br)cc1Br,42.6% (inactive)
5,COc1ccc2c(c1OC)C(=O)N(c1ncn[nH]1)C2,-17.6% (inactive)
6,COC(=O)c1ccc(C2C(Oc3ccccc3C)C(=O)N2CCc2ccc(OC)c(OC)c2)cc1 (centres undefined),65.2% (active)
7,ON=C1/C(=N\O)CC2(C/C1=N/O)OCCO2,-10.5% (inactive)
8,COC(=O)c1oc2ccc(Br)cc2c1NC(C)=O,14.7% (inactive)
9,O=C(c1ccco1)N1CCN(CC(=O)N(C2CCCCC2)C2CCS(=O)(=O)C2)CC1 (centres undefined),-21.3% (inactive)
10,CC(=O)NC1(c2cccc(F)c2)CCN(CC(=O)NC(C)C)CC1,3.9% (inactive)
11,CCC1(CC)NC(=O)N(CC(=O)OCC(=O)Nc2ccc(C(F)(F)F)cc2)C1=O,-6.3% (inactive)
12,COc1ccccc1C1=Nc2cccc3cccc(c23)N1,32.8% (inactive)
13,CCC(C)NC(=O)c1cc(Cl)ccc1OC (centres undefined),22% (inactive)
14,COC(=O)c1cn(-c2ccccc2)nc1-c1cccnc1,30.5% (inactive)
15,CCN(CC)C(=O)CN(c1cccc(OC)c1)S(=O)(=O)c1ccc(C)cc1,64.9% (active)
16,Brc1ccc(/C=N/N2CCN(C3c4ccccc4-c4ccccc43)CC2)s1,11.5% (inactive)
17,CCOC(=O)N1CCN(CC(=O)n2c(C)c(C)c3ccccc32)CC1,37.1% (inactive)
18,COc1ccc(-n2c(SC)nc(O)cc2=O)cc1,5.6% (inactive)
19,Cc1ccc(S(=O)(=O)Nc2nc(C)cc(-n3nc(C)cc3C)n2)cc1,22% (inactive)
20,COc1nc(N=C(N)N)nc2c(C)cccc12,-8.7% (inactive)
21,CCNC(=S)N1CCN(C(=O)c2ccco2)CC1,5.5% (inactive)
22,Cc1cc(C)c(C#N)c(SCc2ccccc2C(=O)O)n1,-6% (inactive)
23,CCn1c(SCCC(C)C)nnc1-c1c[nH]c2ccccc12,88.7% (active)
24,CCCNS(=O)(=O)c1ccc(CCC(=O)NCc2cccnc2)cc1,22.4% (inactive)
25,Cc1cccc(C)c1NC(=O)CCCSc1nnc(-c2ccco2)n1-c1ccccc1,23.1% (inactive)
26,O=C(CN1CCOCC1)Nc1ccc(NC(=O)CN2CCOCC2)c(Cl)c1,-2.2% (inactive)

row,Compound,inhibition
1,Cc1ccc(C(c2sc3nc(C)nn3c2O)N2CCN(c3ccc(F)cc3)CC2)cc1 (centres undefined),42.9% (inactive)
2,Cc1n[nH]c(=S)n1/N=C/c1ccc(Br)o1,-3.6% (inactive)
3,COc1ccc(CNC(=O)C2CCC(CNc3c(N4CCOCC4)c(=O)c3=O)CC2)cc1 (centres undefined),-12.8% (inactive)
4,O=C(CSc1nnc(-c2cccnc2)n1Cc1ccco1)c1ccc(Cl)c(Cl)c1,79.7% (active)
5,COCCN1Cc2cccc(C(=O)Nc3ccccc3OC)c2C1=O,34.9% (inactive)
6,O=C1c2ccccc2C(=O)N1Cc1cc(-c2ccccc2Cl)no1,37.2% (inactive)
7,CCN(c1ccccc1)S(=O)(=O)c1ccc(NC(=O)C(C)(C)C)cc1,9.3% (inactive)
8,CCNS(=O)(=O)c1ccc(NC(=O)Nc2cccc(C(F)(F)F)c2)cc1,1.1% (inactive)
9,c1ccc(Nc2n[nH]nc2-c2ccccc2)cc1,84.7% (active)
10,COc1ccc(Cn2nnc3c(=O)[nH]c(C4CCN(C(=O)c5ccccc5Cl)CC4)nc32)cc1,57.2% (active)
11,CSc1ccc(C#N)cc1NC(=O)c1cccc(Cl)c1,17.9% (inactive)
12,CCn1c(SC)nc(O)c(C(c2ccc(OC)c(O)c2)c2c(O)nc(SC)n(CC)c2=O)c1=O,-2.9% (inactive)
13,C[N+]1(CCNC(=O)/C=N/O)CCCCC1,3.7% (inactive)
14,C=CCOc1cccc(CNn2cn[nH]c2=S)c1,33.9% (inactive)
15,Cc1cc(Oc2ccccc2)nc(N2CCOCC2)n1,94.5% (active)
16,O=C(Nc1ccn(Cc2ccccc2F)n1)c1ccc(COc2ccc(Cl)cc2Cl)o1,57.8% (active)
17,O=C(CCN1C(=O)C2C3C=CC(C3)C2C1=O)Nc1ccccc1F (centres undefined),56.5% (active)
18,CCCOc1ccc(C2NC(=O)NC(c3ccccc3)=C2C(C)=O)cc1OCC (centres undefined),11% (inactive)
19,Cc1ccc(-n2nc3c(c2NC(=O)c2ccc4c(c2)OCO4)CSC3)c(C)c1,3.6% (inactive)
20,Cc1cc(NC(=O)COC(=O)c2ccc(F)c(S(=O)(=O)N3CCOCC3)c2)no1,8.2% (inactive)
21,CCc1nnc(NC(=O)CCC(=O)O)s1,-16.3% (inactive)
22,CCOc1ccc(Cn2nnc(C(=O)Nc3ccc(OC)cc3OC)c2N)cc1,-21.9% (inactive)
23,O=C(Nc1ccc2c(c1)nc1n2CCCCC1)c1cc(S(=O)(=O)N2CCOCC2)ccc1Cl,25.7% (inactive)
24,CC(=O)c1c(C)n([O-])c2ccccc2[n+]1=O,-0.9% (inactive)
25,Cc1cc(SCC(=O)c2ccccc2)nc(SCC(=O)c2ccccc2)n1,53.4% (active)
26,Cc1ccc2[nH]c(=O)c(-c3nc4c(C)cccn4c3NCc3ccco3)cc2c1,-0.9% (inactive)

row,Compound,inhibition
1,Cc1ccc(S(=O)(=O)c2ccc(Oc3ccccc3)cc2)cc1,-11.2% (inactive)
2,COc1cccc2c1OCC1COc3c(c(=O)n(C)c(=O)n3C)C21 (centres undefined),-1% (inactive)
3,CCn1cc(C(=O)N/N=C(/C)c2ccc(F)cc2)c(=O)c2cc(F)c(N3CCCC3)cc21,39.5% (inactive)
4,Cc1ccc(NC(=O)CCNS(=O)(=O)c2ccc3c(c2)oc(=O)n3C)cc1C,8% (inactive)
5,CCS(=O)(=O)c1ccc2c(c1)N(S(=O)(=O)c1ccccc1)CC(C(=O)O)O2 (centres undefined),0.1% (inactive)
6,CCOC(=O)Nc1ccc(S(=O)(=O)N(C)C(C)C)cc1,19.6% (inactive)
7,Cc1ccc(C2CC2C(=O)NN)cc1 (centres undefined),47.6% (inactive)
8,CCOC(=O)c1c(-c2cccc(C)c2)csc1NC(=O)c1c(-c2ccccc2)noc1C,37.7% (inactive)
9,O=C1CSC(c2ccc(Cl)cc2)N1 (centres undefined),13.7% (inactive)
10,CCOc1ccc(NS(=O)(=O)c2ccc(OCC(=O)NCCCOC)cc2)cc1,2.3% (inactive)
11,O=C1CCCCC(=O)c2ccccc2N1,12.2% (inactive)
12,Cc1nn(-c2ccccc2)c(Cl)c1C(=O)Nc1ccccc1,39.2% (inactive)
13,Cc1ccc(-c2nc(COC(=O)c3c(C)noc3C)cs2)cc1,54% (active)
14,Cc1cc(NC(=O)CS(=O)(=O)c2cn(C)c3ccccc23)no1,27.3% (inactive)
15,CC(C)(C)NC(=O)NC(=O)COC(=O)Cn1c(C(F)(F)F)nc2ccccc21,54.6% (active)
16,CCOc1c2ccc(C(=O)NC3CCCc4ccccc43)cc2nn1CC (centres undefined),29.9% (inactive)
17,COC(=O)C(NC(C)=O)(Nc1nc2c(s1)CCCC2)C(F)(F)F (centres undefined),39.3% (inactive)
18,Cc1cc(C)cc(OCc2nnc(SCC(=O)Nc3ccccc3)o2)c1,2.4% (inactive)
19,Cn1nc(-c2ccc(Cl)cc2)c2cc(C(=O)NCc3ccco3)sc21,24.9% (inactive)
20,CCCOc1ccc(N2CC(C(=O)Nc3ccccn3)CC2=O)cc1 (centres undefined),-18.5% (inactive)
21,O=C(c1cccc(C(=O)N2CCc3ccccc32)n1)N1CCc2ccccc21,12.3% (inactive)
22,COc1ccc(-c2cc(C(F)(F)F)nc(NCc3cccnc3)n2)cc1,73.4% (active)
23,COC(=O)/C(=C\Nc1ccccc1)NC(=O)c1ccc(Cl)cc1Cl,49% (inactive)
24,O=C(N/N=C/c1ccsc1)c1cc(O)cc(O)c1,7% (inactive)
25,CSCc1cc(N(C)C)nc(SCc2ccc(Cl)cc2Cl)n1,40.2% (inactive)
26,CC(C)(C)NC(=O)C(c1ccncc1)N(C(=O)CNC(=O)c1ccco1)c1ccc2c(c1)OCO2 (centres undefined),25.7% (inactive)
